Reference: article PMC4336329 (PLoS ONE, 2015)
The whole screen tested about 310,000 compounds, of which about 14,000 (4.5%) showed an effect of 50% or more. The effect is printed as a negative number. The full list was thinned out, with strong results kept by preference.

What follows are compounds tested against human ether-à-go-go-related gene (hERG) potassium channel (human, UniProt Q12809) (assay: primary screen, population patch clamp on CHO cells stably expressing hERG; higher = less effect of the substance).
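Also: peak tail current of the secondary pulse compared with the same well before compound.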

Sequence of human ether-à-go-go-related gene (hERG) potassium channel (Q12809 whole entry, looked up): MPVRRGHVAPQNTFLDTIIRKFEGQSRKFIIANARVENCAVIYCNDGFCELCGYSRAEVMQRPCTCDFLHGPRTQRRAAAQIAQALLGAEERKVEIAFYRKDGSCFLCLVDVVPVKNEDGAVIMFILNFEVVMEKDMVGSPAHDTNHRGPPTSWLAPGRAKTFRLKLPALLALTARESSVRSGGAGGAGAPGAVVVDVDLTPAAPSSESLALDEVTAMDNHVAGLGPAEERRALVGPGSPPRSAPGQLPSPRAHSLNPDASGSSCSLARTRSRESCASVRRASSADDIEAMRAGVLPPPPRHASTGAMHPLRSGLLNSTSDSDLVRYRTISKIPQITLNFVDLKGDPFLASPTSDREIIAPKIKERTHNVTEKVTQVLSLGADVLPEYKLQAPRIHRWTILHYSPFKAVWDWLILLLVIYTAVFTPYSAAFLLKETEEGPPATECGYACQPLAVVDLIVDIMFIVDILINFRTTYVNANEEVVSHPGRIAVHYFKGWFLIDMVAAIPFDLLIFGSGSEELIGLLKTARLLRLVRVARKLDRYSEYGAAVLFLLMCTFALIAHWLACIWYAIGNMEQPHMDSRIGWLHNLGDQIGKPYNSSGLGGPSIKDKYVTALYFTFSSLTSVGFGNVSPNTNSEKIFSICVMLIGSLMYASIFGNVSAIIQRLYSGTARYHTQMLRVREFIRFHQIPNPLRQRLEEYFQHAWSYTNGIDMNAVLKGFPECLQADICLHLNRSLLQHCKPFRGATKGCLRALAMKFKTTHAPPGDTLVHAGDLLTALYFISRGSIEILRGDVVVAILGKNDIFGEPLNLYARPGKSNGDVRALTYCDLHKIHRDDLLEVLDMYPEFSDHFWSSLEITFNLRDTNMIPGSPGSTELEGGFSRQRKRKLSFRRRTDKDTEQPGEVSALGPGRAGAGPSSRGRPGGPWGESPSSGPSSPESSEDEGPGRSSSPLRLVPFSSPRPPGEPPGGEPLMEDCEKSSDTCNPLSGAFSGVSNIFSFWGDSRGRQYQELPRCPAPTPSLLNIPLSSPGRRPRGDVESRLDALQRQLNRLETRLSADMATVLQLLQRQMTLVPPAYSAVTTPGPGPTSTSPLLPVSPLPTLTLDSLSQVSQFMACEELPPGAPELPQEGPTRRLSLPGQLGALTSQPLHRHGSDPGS

| SMILES | hERG current change (%, negative = inhibition) at 10uM |
| --- | --- |
| CC(C)NC(=O)c1cc2c(-c3ccc(Cl)cc3)nn(C)c2s1 | 4.67% |
| Cc1cccc(CCNCc2cc3cccc(C)c3[nH]c2=O)c1 | -64.1% |
| O=C(COc1ncnc2c(Cl)cc(Cl)cc12)NCCC1=CCCCC1 | 12.4% |
| C=CCn1c(O)c(C=Nc2c(C)n(C)n(-c3ccccc3)c2=O)c(=O)[nH]c1=O | -81.6% |
| Clc1ccc(-c2cnc3ccccc3n2)cc1 | 9.07% |
| COc1ccc(C(=O)C2CCCN(Cc3ccon3)C2)c(OC)c1 (stereo not drawn) | -53.9% |
| COc1ccc(-n2cc(CNCCCn3ccnc3)c(-c3ccccc3Cl)n2)cc1 | -44.9% |
| CC1CCCCN1CCCNc1ccc(C(CC(N)=O)NC(=O)Cc2cccc3ccccc23)cc1[N+](=O)[O-] (stereo not drawn) | -14.6% |
| CCOc1ccc(-c2nnc(SCC(=O)N3CCOCC3)o2)cc1 | 2.8% |
| CC(=O)c1cccc(Nc2c3c(nc4ccccc24)CCC3)c1.Cl | -68.8% |
| COc1ccc(N2CCN(C(=O)c3cc(-c4cc(OC)ccc4OC)nc4ccccc34)CC2)cc1 | -1.23% |
| Cl.OCCNCc1cc(Br)ccc1OCc1ccc(F)cc1 | -49.7% |
| COc1ccccc1-n1c(SCC(=O)NC2CCS(=O)(=O)C2)nc2ccccc2c1=O (stereo not drawn) | -3.39% |
| CCN1CCCC1CNC(=O)c1cc2c(C)nc3ccccc3c2o1 (stereo not drawn) | -12% |
| O=C(CCN1CCN(C(c2ccccc2)c2ccccc2)CC1)N/N=C/c1ccc(O)cc1O | -53.1% |
| C=CCc1c(C)nc(-c2ccccc2)nc1N/N=C(\C)c1ccc(N)cc1 | -0.357% |
| COc1ccc(OCC(=O)Nc2c(C(=O)N3CCC(N4CCCCC4)CC3)oc3ccccc23)cc1 | -87.7% |
| Cc1cccn2c(=O)c3cc(S(=O)(=O)c4ccc(Br)cc4)c(=N)n(C4CCCC4)c3nc12 | 9.92% |
| O=C(c1cccc(C(=O)N2CCN(c3ccccc3F)CC2)n1)N1CCN(c2ccccc2F)CC1 | -28.3% |
| CC1(C)CC2CC(C)(CN2C(=S)NC(=O)c2ccccc2Cl)C1 (stereo not drawn) | 3.14% |
| C=CCn1c(SCCN2CCCC2)nc2c([nH]c3ccccc32)c1=O | -71.7% |
| Cc1cccc(N(CC(=O)N2CCCC2)S(=O)(=O)c2ccccc2)c1 | -34.7% |

| SMILES | hERG current change (%, negative = inhibition) at 10uM |
| --- | --- |
| COc1cc(C(=O)Nc2ccc3c(c2)OCCO3)ccc1OC(F)F | -5.02% |
| COc1ccc(C(=O)c2oc3ccc(OC)cc3c2NC(C)=O)cc1 | 27.6% |
| O=c1[nH]c(=O)n(Cc2ccco2)c(O)c1C=NC1CC1 | 9.35% |
| COc1ccc(CNC(=S)Nc2ccc(OC)cc2)cc1 | 3.09% |
| COc1cc(CC(=O)O)ccc1OCc1ccccc1 | 4.35% |
| COc1cccc(C(=O)NC2CC3CCCC(C2)N3CC(=O)Nc2ccc(N(C)C)cc2)c1 (stereo not drawn) | -49.3% |
| O=C(NCc1cccnc1)c1cccc2c1C(=O)N(C1CCCCC1)C2 | -15.3% |
| COc1ccc(NC(=O)c2ccccc2CC[N+](=O)[O-])cc1 | 9.51% |
| c1ccc(Cn2nnnc2C(c2cccnc2)N2CCN(C3CCCCC3)CC2)cc1 (stereo not drawn) | -24.9% |
| Cc1ccc2sc(N(CCCN(C)C)C(=O)c3nc4ccccc4s3)nc2c1C.Cl | 3.59% |
| CCOC(=O)C1CCN(c2c(N3CCN(Cc4ccccc4)CC3)c(=O)c2=O)CC1 | -73.4% |
| COC(=O)c1ccccc1C(=O)N1CCCC(C(=O)c2ccc(OC)c(OC)c2)C1 (stereo not drawn) | 4.47% |
| C=CCn1c(CCNC(=O)c2ccccc2F)nnc1SCC(=O)Nc1nc(C)cs1 | -5.2% |
| Cc1cc(C)c(C#N)c(SCc2ccc([N+](=O)[O-])cc2)n1 | 15.9% |
| COc1ccc(-c2nnn(CC(=O)c3ccc4c(c3)OCCO4)n2)cc1OC | 9.3% |
| O=c1[nH]c(=O)n(C2CCCCCC2)c(O)c1C=NCc1cccnc1 | -9.79% |
| COCCNC(=O)c1cc(-c2ccccc2)nn1CC1CC(c2cccnc2)=NO1 (stereo not drawn) | 2.9% |
| Cn1c(=O)c2c(nc(CN3CCN(c4ccc(F)cc4)CC3)n2Cc2ccccc2F)n(C)c1=O | -6.93% |
| O=C(c1ccc(CS(=O)Cc2ccccc2Cl)o1)N1CCN(c2ccccn2)CC1 (stereo not drawn) | -5.66% |
| C[C@]12CC[C@H](O)C[C@H]1CC[C@@H]1C2CC[C@]2(C)[C@@H](C3=CC(=O)OC3)[C@@H](O)C[C@]12O (stereo partly drawn) | 21.1% |
| CCc1cc2c(=O)c(-c3nc4ccccc4n3C)c(C)oc2c(CN2CCN(C)CC2)c1O | 14.3% |
| Cn1cnnc1SCC(=O)Nc1nc(-c2ccccc2)cs1 | -4.33% |

| SMILES | hERG current change (%, negative = inhibition) at 10uM |
| --- | --- |
| Cc1ccccc1CS(=O)(=O)CCC(=O)NCCN1CCN(c2cccc(Cl)c2)CC1 | -42.5% |
| Cc1ccc2nc3c(cc(C(=O)NC4CCCC4)c(=N)n3C3CCCCC3)c(=O)n2c1 | -77.2% |
| Cc1nc2ccccn2c1P(=Nc1ccccc1)(N(C)C)N(C)C | -52.5% |
| COc1cc(NS(=O)(=O)c2ccc(NC(=S)NC(=O)c3ccc(F)cc3)cc2)nc(OC)n1 | 3.73% |
| Cc1ccc(-n2nc3c(N4CCC(C(=O)N5CCN(C)CC5)CC4)nnc(C)c3c2C)cc1 | 11.9% |
| O=C(NC(Cc1ccccc1)C(=O)O)/C(=C/c1cccc([N+](=O)[O-])c1)NC(=O)c1ccco1 (stereo not drawn) | -11.4% |
| N#Cc1ccc(OCc2nnc(SCC(=O)c3ccccc3)n2-c2ccccc2)cc1 | -40.8% |
| COC(=O)c1cc(S(=O)(=O)NCc2cccs2)c[nH]1 | 19.1% |
| Cc1[nH]c2ccccc2c1C(c1ccncc1)N1CCN(c2ccccn2)CC1 (stereo not drawn) | 8.61% |
| Cc1cc(NC(=O)CCN2CC(C)OC(C)C2)ccc1Br.Cl (stereo not drawn) | -7.73% |
| CCCCNC(=O)c1nn(-c2ccccc2OC)c(=O)c2ccccc12 | -4.46% |
| C=CCc1ccccc1OCC(O)CN1CCN(CCN2C(=O)c3cccc4cccc(c34)C2=O)CC1.Cl (stereo not drawn) | -57.8% |
| CCOC(=O)C(C)Sc1nc(C2CC2)cc(C(F)(F)F)c1C#N (stereo not drawn) | 5.04% |
| O=C(O)CCCNC(=O)/C=C/c1ccco1 | 12.5% |
| CCOc1ccc(NC(=O)COC(=O)CNC(=O)c2ccc(-c3ccccc3)cc2)cc1 | 2.3% |
| CCCn1c(CC)nc([N+](=O)[O-])c1Sc1ccc(C)cc1 | -0.08% |
| NC(=O)c1ccc[n+]([C@H]2O[C@@H](COP(=O)([O-])OP(=O)(O)OC[C@H]3O[C@@H](n4cnc5c(N)ncnc54)[C@H](O)[C@@H]3O)[C@H](O)[C@@H]2O)c1 | 12.1% |
| O=[N+]([O-])c1ccc(CN2CCN(c3ccc([N+](=O)[O-])cc3)CC2)cc1 | -74.1% |
| Cc1ccc(C(=O)N/C(=C/c2ccc(-c3cccc([N+](=O)[O-])c3)o2)C(=O)NCCCN(C)C)cc1 | -80% |
| Nc1nc(COC(=O)C2CC(=O)N(Cc3ccccc3)C2)nc(Nc2ccccc2)n1 (stereo not drawn) | -51.9% |
| OCC1(CCOc2ccccc2)CCN(Cc2nc3ccc(F)cc3[nH]2)CC1 | -55% |
| COc1ccc(CSc2nc(N3CCOCC3)c3c(c2C#N)CC(C)(C)OC3)cc1 | -14.5% |

| SMILES | hERG current change (%, negative = inhibition) at 10uM |
| --- | --- |
| CCN(CCNCC(O)COCc1ccc(Cl)cc1)c1cccc(C)c1.O=C(O)C(=O)O (stereo not drawn) | -18.2% |
| CC(=O)Nc1ccc(OCC(O)CN2CCN(c3ccccc3Cl)CC2)cc1 (stereo not drawn) | -50.2% |
| C(=N\N1CCN(C2c3ccccc3-c3ccccc32)CC1)/c1cccnc1 | 2.63% |
| CCCCC(=O)N1CCN(c2nc3ccc(F)cc3s2)CC1 | -65.3% |
| CCN(CC(=O)Nc1c(F)cccc1F)C(=O)c1ccc(C2SCCS2)cc1 | 0.0972% |
| Cc1cc(N/N=C/c2c(O)ccc3ccccc23)nc(-c2ccccc2O)n1 | -3.98% |
| COC(=O)CC1C(=O)NCCN1Cc1cn(-c2ccc(C)cc2)nc1-c1cccc(C)c1 (stereo not drawn) | -9.55% |
| O=C(c1ccco1)N1CCN(C(=S)Nc2ccc(F)cc2)CC1 | -2.5% |
| Cc1cccc(Cn2ccc(NC(=O)c3ccc4c(c3)OCO4)n2)c1 | -34.3% |
| CCOc1ccc(-c2nnc(-c3cccs3)o2)cc1OCC | 1.32% |
| Cc1ccc(S(=O)(=O)N(C)c2ccc(C(=O)NCC3(N(C)C)CCCCC3)cc2)cc1 | -65.4% |
| COCCNC(=O)/C(C#N)=C/c1cccc(/C=C(\C#N)C(=O)NCCOC)c1 | 0.707% |
| Cc1cccc(CN2CCN(Cc3ccc(-n4cccn4)cc3)CC2CCO)n1 (stereo not drawn) | -30.2% |
| Cl.c1ccc2c(c1)N1CCCN=C1N2CCN1CCCCC1 | -62.8% |
| CC1CCCC(C)N1NC(=O)c1cccc(S(=O)(=O)N2CCc3ccccc32)c1 (stereo not drawn) | -2.22% |
| CCN(CC(=O)NCc1cccs1)CC(=O)Nc1c(Cl)ccc(C)c1Cl | -16.8% |
| Cc1ccc(-c2cnn(-c3cccc([N+](=O)[O-])c3)c2N)cc1 | -24.1% |
| CCCn1nc(Oc2nc(NCC)nc(NCC)n2)ccc1=O | 1.1% |
| O=C(/C=C/c1ccc(F)cc1)NC(=S)Nc1ccccc1 | 4.35% |
| CC1CC(C)CN(S(=O)(=O)c2ccc3c(c2)oc(=O)n3CC(=O)N(C)Cc2ccccc2)C1 (stereo not drawn) | 7.04% |
| COc1ccccc1NS(=O)(=O)/C=C/c1ccccc1 | -16.8% |
